Source: PubChem BioAssay (National Center for Advancing Translational Sciences (NCATS))
An excerpt weighted towards active compounds, which were near 9.2% of everything screened.
JMJD2E inh: qHTS Assay for Inhibitors of Human Jumonji Domain Containing 2E (JMJD2E); Lysine-specific demethylase 4E (Homo sapiens), B2RXH2; JMJD2E catalytic domain, FDH-coupled NADH fluorescence (FDH is formaldehyde dehydrogenase); Potency, µM (highest dose often 57.1 µM), hits mostly inhibitors; 1.6% of 230,000 active; note: nearly all actives have a fitted effect of over 50% in size
HPGD block: qHTS Assay for Inhibitors of HPGD (15-Hydroxyprostaglandin Dehydrogenase) | AID 894, 2007 | Potency, µM, actives largely listed as inhibitors | 4.3% of 150,000 active | purified HPGD, NADH fluorescence kinetic, PGE2 substrate
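20 nM HPGD preincubated 15 min at room temperature with compound in 50 mM Tris-HCl pH 8, 0.01% Tween 20. Started with 1 mM NAD+ and 30 uM prostaglandin E2; NADH fluorescence (360/450 nm) read 5 times over 30-s intervals, last minus first.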
HTT cytoprotect: qHTS Multiplex Assay to Identify Dual Action Probes in a Cell Model of Huntington: Cytoprotection (ATP). PC12 HTT-Q103 induced, cytoprotection, ATP luminescence, 40 h. Potency, µM (doses to about 56.4 µM), usual class: activators. 0.14% of 230,000 active. AID 1471, 2008; active = well fitted curve in the direction sought with a large enough effect; inconclusive = small, poorly fitted or top-dose-only effect, or another doubt; inactive = no such curve, though single readings can be large; an effect the other way counts as inactive or inconclusive; note: nearly all actives have a fitted effect of over 45% in size
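Compounds added alongside 100 nM tebufenozide, which induces toxic Q103 huntingtin exon 1-GFP in stable PC12 cells; surviving cells quantified by luminescent ATP measurement. Medium: phenol red-free DMEM, 5% equine and 5% calf serum.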
LMNA splice mod: qHTS Assay for Modulators of Lamin A Splicing | HeLa LMNA splicing GFP/RFP minigene ratio, 48 h | Potency, µM (series often up to 46.1 µM), usual class: inhibitors | 0.01% of 200,000 active | AID 1487, 2009; active = well fitted inhibition curve with a large enough effect in the signal ratio, with a control signal flat, not every such curve was filed as active; inconclusive = small, poorly fitted or top-dose-only effect, or effect the other way, or a change in a side signal; the % refers to the signal ratio
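Read-out is the ratio of GFP to DsRed2 object intensity, acquired by 488 nm laser-scanning cytometry on HeLa lamin A-EGFP minigene reporter cells. Compound incubation 48 hrs at 37 °C in Opti-MEM with 2% FBS; DMSO 0.5% final.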
HttQ103 aggreg: qHTS Multiplex Assay to Identify Dual Action Probes in a Cell Model of Huntington: Aggregate Formation (GFP); PC12 HttQ103-GFP aggregates, Acumen cytometry, 40 h; Potency, µM (series often up to 46.1 µM), usual class: inhibitors; 1.1% of 220,000 active; active = well fitted curve in the direction sought with a large enough effect; inconclusive = small, poorly fitted or top-dose-only effect, or another doubt; inactive = no such curve, though single readings can be large; an effect the other way counts as inactive or inconclusive; note: nearly all actives have a fitted effect of over 60% in size
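Compounds (qHTS titration) were added to PC12 cells expressing an ecdysone-driven HTT exon 1 Q103–GFP fusion after induction with 100 nM tebufenozide. Aggregate formation was measured as GFP objects in cell lysates.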
ALDH1A1 block: qHTS Assay for Inhibitors of Aldehyde Dehydrogenase 1 (ALDH1A1) | Purified ALDH1A1, NADH fluorescence, propionaldehyde substrate | 7.3% of 220,000 active | Potency, µM (series often up to 75.3 µM), hits mostly inhibitors
Target sequence (P00352 whole entry, looked up): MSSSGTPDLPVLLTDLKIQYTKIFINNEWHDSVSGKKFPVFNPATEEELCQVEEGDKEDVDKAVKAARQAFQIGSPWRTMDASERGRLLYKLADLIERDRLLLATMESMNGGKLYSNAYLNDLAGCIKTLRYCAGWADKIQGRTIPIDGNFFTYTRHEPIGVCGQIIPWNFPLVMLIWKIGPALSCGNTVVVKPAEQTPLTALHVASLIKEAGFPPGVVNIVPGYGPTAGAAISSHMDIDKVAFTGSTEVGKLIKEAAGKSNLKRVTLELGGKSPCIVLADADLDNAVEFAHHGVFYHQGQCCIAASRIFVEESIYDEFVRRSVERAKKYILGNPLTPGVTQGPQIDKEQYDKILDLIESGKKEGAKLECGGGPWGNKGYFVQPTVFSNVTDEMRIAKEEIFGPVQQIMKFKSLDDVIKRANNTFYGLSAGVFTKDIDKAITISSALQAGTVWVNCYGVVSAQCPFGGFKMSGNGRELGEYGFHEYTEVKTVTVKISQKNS
Of the large screens only hits and unclear results are named; the others gave an inactive call. Unless noted, calls come from the whole dose curve; as a rule, active = well fitted inhibition curve with a large enough effect (not every such curve was filed as active); inconclusive = small, poorly fitted or top-dose-only effect, or another doubt; inactive = no such curve, though single readings can be large or run the other way.

CC(N)(C(=O)O)c1ccc(S(=O)(=O)O)cc1 (stereo not drawn)	ALDH1A1 block inconclusive (no result: JMJD2E inh, HPGD block, LMNA splice mod, HttQ103 aggreg)
O=C(NCCSc1ccccc1)c1cccnc1	ALDH1A1 block inconclusive
O=C(c1ccco1)N1N=C(c2cccs2)CC1c1ccc(F)cc1 (stereo not drawn)	JMJD2E inh inconclusive, ALDH1A1 block 20µM
C[C@H]1Cc2c(-c3ccccc3)nc3c(c2CO1)CN(C(=O)c1ccco1)CC3	none (no result: HttQ103 aggreg)
O=C(c1cnn2c(C(F)F)cc(-c3ccccc3)nc12)N1CCCc2ccccc21	ALDH1A1 block 20µM
CC1=CN2C(=N)/C(=C/c3ccco3)C(=O)N=C2S1	LMNA splice mod inconclusive, ALDH1A1 block 13µM (no result: HTT cytoprotect)
Cc1ccc(Cn2nnc3c(=O)[nH]c(C4CCCN(C(=O)Nc5ccc(F)cc5F)C4)nc32)cc1 (stereo not drawn)	ALDH1A1 block inconclusive
O=c1cc(Cl)c(-c2ccccc2)n[nH]1	HPGD block 28.2µM
Cc1ccccc1-n1nnnc1SC(C)C(=O)NC1CCCc2ccccc21 (stereo not drawn)	ALDH1A1 block 4.5µM
COc1ccc(NS(=O)(=O)c2cccc(-c3n[nH]c(=S)n3Cc3ccccc3)c2)cc1	LMNA splice mod inconclusive, ALDH1A1 block 0.45µM (no result: HPGD block)
COC(=O)c1cccc(Cn2c(Cl)c(/C=N/Nc3ccccc3C)sc2=O)c1	JMJD2E inh inconclusive, HPGD block inconclusive, LMNA splice mod inconclusive, HttQ103 aggreg inconclusive, ALDH1A1 block 22µM (no result: HTT cytoprotect)
Cc1ccc(C)c(Cn2nnc3c(=O)[nH]c(C4CCCN(C(=O)CC(C)C)C4)nc32)c1 (stereo not drawn)	HPGD block 10µM
CN(C)CCCN1CCC2(CCC(C(C)(C)C)CC2)CC1	none (no result: JMJD2E inh, LMNA splice mod, HttQ103 aggreg)
COc1ccc(S(=O)(=O)N(CC(=O)Nc2cccnc2)c2ccccc2OC)cc1	HPGD block 2.24µM, HttQ103 aggreg inconclusive, ALDH1A1 block 10µM
O=C1C2C3C=CC(C3=C(c3ccccc3)c3ccccc3)C2C(=O)N1Cc1ccccc1 (stereo not drawn)	HPGD block 39.8µM, LMNA splice mod inconclusive, ALDH1A1 block 1.12µM
CCn1c(N)c(C(=O)NCC2CCCO2)sc1=S (stereo not drawn)	HPGD block 6.3µM, ALDH1A1 block 8.9µM
COc1cc(CN(C(=O)c2ccccc2[N+](=O)[O-])c2ccccn2)cc(OC)c1OC	none (no result: JMJD2E inh, HPGD block, HTT cytoprotect, HttQ103 aggreg, ALDH1A1 block)
Cc1ccc(CC(=O)N2CCC(c3nc4c(nnn4Cc4ccccc4)c(=O)[nH]3)CC2)cc1	HPGD block inconclusive, HttQ103 aggreg inconclusive
COC(=O)c1ccc(NC(=O)C2C3CCC(C3)C2C(=O)O)cc1 (stereo not drawn)	ALDH1A1 block inconclusive
CCN(CC)C(=O)CSc1nc2ccccc2c(=O)n1-c1cccc(OC)c1	ALDH1A1 block inconclusive
CC(C)C[C@@H](CC(=O)N[C@@H](CCCN)CC(=O)N[C@@H]1CCCC[C@H]1C(=O)N[C@H](CC(=O)N[C@@H](CCC(=O)O)CC(=O)O)Cc1c[nH]c2ccccc12)NC(=O)[C@@H]1CCCC[C@H]1N	ALDH1A1 block inconclusive (no result: LMNA splice mod, HttQ103 aggreg)
CC(C)N=c1scc(-c2cccs2)n1/N=C/c1ccc(O)c(O)c1O	JMJD2E inh 28µM, HPGD block inconclusive, LMNA splice mod inconclusive, HttQ103 aggreg inconclusive, ALDH1A1 block inconclusive
CCOc1ccccc1Nc1nc(-c2sc(NC(=O)c3ccccc3)nc2C)cs1	JMJD2E inh inconclusive, ALDH1A1 block inconclusive
C=C[C@](C)(O)CCC1C(=C)CC(O)C2C(C)(C)CCCC12C (stereo partly drawn)	none (no result: HTT cytoprotect, HttQ103 aggreg)
O=C(CCNc1ccc(Cl)cc1)c1cccs1	LMNA splice mod inconclusive, ALDH1A1 block 3.2µM
O=C(CCn1c(=S)[nH]c2ccccc2c1=O)N1CCOCC1	none
C/C(=N\NC(=O)c1cc(C(C)C)[nH]n1)c1ccco1	HPGD block 22.4µM, LMNA splice mod inconclusive
Cc1ccc(-n2ncc3c(=O)n(CC#N)cnc32)cc1C	JMJD2E inh inconclusive, ALDH1A1 block 15.8µM
NCc1ccccc1COc1ccccc1	JMJD2E inh inconclusive (no result: HTT cytoprotect)
O=C1OC(/C(=C\Nc2cc(Cl)ccc2O)[N+](=O)[O-])c2ccccc21 (stereo not drawn)	HTT cytoprotect inconclusive, ALDH1A1 block 14.1µM (no result: HPGD block)
O=C(O)c1ccc2c(c1)C(=O)N(c1cccc(C(=O)/C=C/c3ccccc3)c1)C2=O	LMNA splice mod inconclusive, ALDH1A1 block 0.71µM (no result: HPGD block)
O=c1nc2ccccc2c(NS(=O)(=O)c2ccccc2)n1-c1ccccc1	ALDH1A1 block 0.89µM
O=C(NC1CCCC1)c1ccc(Br)o1	HPGD block 16µM
COC(=O)c1sc(NC(=O)Cc2cccs2)nc1C	ALDH1A1 block 13µM
Cc1ccc(-n2c(-c3ccc(Br)cc3)c[n+]3c2CCc2ccc4cccnc4c2-3)cc1	JMJD2E inh inconclusive, HttQ103 aggreg 1.8µM
CCCCC(=O)N1CCCC(c2nc3c(nnn3Cc3cc(C)ccc3C)c(=O)[nH]2)C1 (stereo not drawn)	HPGD block 2.2µM, ALDH1A1 block inconclusive
O=C(NCCc1ccccc1)c1cc2sccc2n1Cc1ccccc1	HPGD block 15.8µM, ALDH1A1 block inconclusive
CCSC1=NSC2=NC(=O)/C(=C\c3coc4ccccc4c3=O)C(=N)N12	JMJD2E inh inconclusive, HPGD block 28µM, ALDH1A1 block inconclusive
Nc1nnc(SCC(=O)Nc2sc3c(c2C(=O)c2ccccc2)CCCC3)s1	LMNA splice mod inconclusive, ALDH1A1 block 13µM
